# Entries with a potency or affinity are not part of this list. Unmarked numbers belong to inactive results.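 How the source made its calls: active means earlier screen potentiator hit that boosts the TRPC4 ion channel at some dose, with a dose response; inactive means no potentiation, no dose response, or not a prior hit.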
# Molecular target: Short transient receptor potential channel 4 (Mus musculus) (UniProt Q9QUQ5)
# Experiment: potentiation of DAMGO-evoked TRPC4 calcium signal – cell-based, HEK293 TRPC4/mu-opioid, Fluo-4 calcium, EC20 DAMGO, dose response (AID 434941);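 further: calcium entry triggered by an EC20 dose of DAMGO at the co-expressed mu-opioid receptor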
# Settings: HEK293 TRPC4/mu-opioid cells, Fluo-4 calcium fluorescence; series mostly up to 20 µM; potentiation ratio: at the top concentration
# Sequence of Short transient receptor potential channel 4 (Mus musculus) (Q9QUQ5 whole entry, looked up): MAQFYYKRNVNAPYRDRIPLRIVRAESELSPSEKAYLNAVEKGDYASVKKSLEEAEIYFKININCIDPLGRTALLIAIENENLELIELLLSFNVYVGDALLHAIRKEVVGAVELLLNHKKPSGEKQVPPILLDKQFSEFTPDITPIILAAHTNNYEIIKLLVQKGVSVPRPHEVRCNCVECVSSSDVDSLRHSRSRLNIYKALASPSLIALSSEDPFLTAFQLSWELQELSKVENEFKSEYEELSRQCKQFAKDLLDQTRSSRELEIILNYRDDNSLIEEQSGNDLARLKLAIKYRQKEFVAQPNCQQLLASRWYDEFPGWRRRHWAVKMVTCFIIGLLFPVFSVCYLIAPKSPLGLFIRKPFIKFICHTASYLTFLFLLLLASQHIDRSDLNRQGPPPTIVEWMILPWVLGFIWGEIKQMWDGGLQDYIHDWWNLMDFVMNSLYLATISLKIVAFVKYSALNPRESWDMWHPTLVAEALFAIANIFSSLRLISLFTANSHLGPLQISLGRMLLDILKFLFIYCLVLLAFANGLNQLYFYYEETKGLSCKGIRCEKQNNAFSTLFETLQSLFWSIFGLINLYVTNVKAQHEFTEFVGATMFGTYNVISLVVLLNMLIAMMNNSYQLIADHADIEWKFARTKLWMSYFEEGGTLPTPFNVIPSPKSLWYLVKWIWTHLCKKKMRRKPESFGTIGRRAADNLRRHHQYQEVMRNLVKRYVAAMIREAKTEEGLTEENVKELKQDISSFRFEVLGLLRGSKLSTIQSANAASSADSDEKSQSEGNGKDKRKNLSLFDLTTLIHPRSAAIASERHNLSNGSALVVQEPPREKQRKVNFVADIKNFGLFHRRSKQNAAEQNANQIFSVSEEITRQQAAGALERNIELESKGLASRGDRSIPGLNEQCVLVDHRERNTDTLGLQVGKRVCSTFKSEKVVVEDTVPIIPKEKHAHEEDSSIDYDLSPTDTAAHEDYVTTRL
row,Compound,potentiation ratio
1,COC(=O)c1ccccc1NC(=O)c1cnn2cccnc12,-0.45
2,Cc1cc(Cl)ccc1OC(C)C(=O)Nc1ccccc1N1CCOCC1 (centres undefined),25.1
3,CC(C(=O)c1ccc(Br)cc1)[n+]1cccc(NC(=O)c2ccccc2)c1 (centres undefined),-0.59
4,Cn1c(SCCOc2ccccc2F)nc2ccccc2c1=O,24.3
5,O=C(CN1CCCN(S(=O)(=O)c2ccc(F)cc2)CC1)Nc1ccccc1Br,-12
6,Cc1c(CCOC(=O)c2ccccc2)sc[n+]1CC(=O)c1ccc(Br)cc1,-8.56
7,Cc1c(N2C(=O)/C(=C/c3ccccc3)SC2=S)c(=O)n(-c2ccccc2)n1C,0.88
8,CCOC(=O)Cc1csc(NC(=O)NC2(C(F)(F)F)Oc3cc(Cl)c(Cl)cc3O2)n1,1
9,CCCn1nc(C(=O)NC2CCCc3ccccc32)c2ccccc2c1=O (centres undefined),87
10,CCOC(=O)c1c(C)n(-c2ccc(C)cc2)c2ccc(OCC(O)CNCC3CCCO3)cc12 (centres undefined),-30.4
11,O=C(NCCCN1CCN(CCCNC(=O)c2cccc(Cl)c2)CC1)c1cccc(Cl)c1,8.47
12,COC(=O)[C@@]12CCCCN1[C@H](c1ccc(-c3ccc(C(C)=O)cc3)cc1)[C@@H]1C(=O)N(C)C(=O)[C@@H]12,27.4
13,Cc1ccc(CNC(=O)CSc2nc(=O)n3ccccc3n2)cc1,1.16
14,CCCCCCc1cc2cc(-c3nnc(-c4ccccc4O)o3)c(=O)oc2cc1O,17.6
15,CCCCN(C)CCNC(=O)C1CCCN(S(=O)(=O)c2cccc3nsnc23)C1 (centres undefined),10.9
16,Cc1cccc(NC(=O)CNC(=O)CN2C(=O)NC3(CCCCC3C)C2=O)c1C (centres undefined),1.39
17,CC(C)c1ccc(OCc2ccc(C(=O)N3CCCC3)o2)cc1,11.4
18,COc1ccc(-n2cc(CNCc3cnc4ccccn34)c(-c3cccc(F)c3)n2)cc1,-23.3
19,COc1ccc(CCN2C(=S)N(C)C(=O)C2CC(=O)Nc2ccc(F)cc2)cc1 (centres undefined),0.86
20,CCOC(=O)C1=NNC(C(=O)c2ccc(Cl)cc2)C1c1ccc(OC)cc1 (centres undefined),24.7

row,Compound,potentiation ratio
1,Cc1ccc(C(C)C)c(OCCCCN2CCNCC2)c1,6.22
2,CCOC(=O)CSc1nc2ccccc2c(=O)n1C1CCCC1,-3.12
3,Clc1ccc(Cl)c(OCCCCN2CCNCC2)c1,-2.98
4,COc1ccc(-c2cc(C(=O)N3CC(C)CC(C)C3)c3ccccc3n2)cc1 (centres undefined),1.43
5,Cn1c(N2CCC(C(N)=O)CC2)nc2c1c(=O)n(Cc1ccc(Br)cc1)c(=O)n2C,13.3
6,OC1(c2ccc(Cl)cc2)CN(c2ccccc2)C2=[N+]1CCS2 (centres undefined),-12.8
7,CCN(CCCNC(=O)CCCOc1cc(=O)n(C)c2ccccc12)Cc1ccccc1,16.6
8,O=C(NN/C(=N/S(=O)(=O)c1ccc(Cl)cc1)c1ccccc1)c1cccc(Cl)c1,15.9
9,CCn1c2ccc(F)cc2c2nnc(NN)nc21,3.02
10,CCN(CC)CCOCCOc1ccc(Cl)c2ccccc12,5.41
11,O=C(NCCCN1CCCC1=O)c1ccc(CNS(=O)(=O)c2ccc(F)cc2)cc1,0.94
12,Cc1noc(C)c1COC(=O)[C@@H](NC(=O)c1ccccc1Cl)C(C)C,0.86
13,C/C=C/Cn1c(SCCCc2ccccc2)nc2c1c(=O)[nH]c(=O)n2C,17.1
14,O=[N+]([O-])c1ccc2c(c1)C=C1CCCCC1(N1CCCC1)O2 (centres undefined),2.1
15,COc1ccc(CCn2c(=S)[nH]c3cc(C(=O)N4CCOCC4)ccc3c2=O)cc1OC,0.04
16,CN(C)CCCCOc1cccc(Br)c1,0.57
17,CC1=CC(=O)C(C(C)C)=C/C1=N/OS(=O)(=O)c1ccccc1,11.7
18,O=C1CC(NS(=O)(=O)c2cccs2)CN1c1ccccc1 (centres undefined),23.1
19,OCCNCc1cc(Br)ccc1OCc1ccccc1,0.62

# Source: PubChem BioAssay
